Experimental data: publication PMC11062922 (Nature Chemical Biology, 2023)
Where two headings read alike, the source gives them in different places.

Legend:
[1] = test system: SIK2; settings: read-out: apparent Kd, n = 1
[2] = test system: STK3; settings: read-out: apparent Kd, n = 1

Substance: Lestaurtinib
- potency estimated from few doses ([1]; compound concentrations:100 nM and 1000 nM (sheet 'Lestaurtinib' of Supplementary Table 1),run:Lestaurtinib_02584_R3,Plate:MR017): 53.4 nM
- potency estimated from few doses ([1]; compound concentrations:100 nM and 1000 nM (sheet 'Lestaurtinib' of Supplementary Table 1),run:Lestaurtinib_02601_R2,Plate:MR018): 94.3 nM
- potency estimated from few doses ([1]; compound concentrations:100 nM and 1000 nM (sheet 'Lestaurtinib' of Supplementary Table 1),run:Lestaurtinib_02601_R3,Plate:MR018): 40.2 nM
- potency estimated from few doses ([1]; compound concentrations:100 nM and 1000 nM (sheet 'Lestaurtinib' of Supplementary Table 1),run:Lestaurtinib_02606_R1,Plate:MR019): 51.2 nM
- potency estimated from few doses ([1]; compound concentrations:100 nM and 1000 nM (sheet 'Lestaurtinib' of Supplementary Table 1),run:Lestaurtinib_02606_R2,Plate:MR019): 45.6 nM
- potency estimated from few doses ([1]; compound concentrations:100 nM and 1000 nM (sheet 'Lestaurtinib' of Supplementary Table 1),run:Lestaurtinib_02624_R1,Plate:MR020): 51.5 nM
- potency estimated from few doses ([1]; compound concentrations:100 nM and 1000 nM (sheet 'Lestaurtinib' of Supplementary Table 1),run:Lestaurtinib_02624_R2,Plate:MR020): 49.5 nM
- potency estimated from few doses ([1]; compound concentrations:100 nM and 1000 nM (sheet 'Lestaurtinib' of Supplementary Table 1),run:Lestaurtinib_02624_R3,Plate:MR020): 46.5 nM
- potency estimated from few doses ([1]; compound concentrations:100 nM and 1000 nM (sheet 'Lestaurtinib' of Supplementary Table 1),run:Lestaurtinib_02724_R1,Plate:MR021): 73.9 nM
- potency estimated from few doses ([1]; compound concentrations:100 nM and 1000 nM (sheet 'Lestaurtinib' of Supplementary Table 1),run:Lestaurtinib_02724_R2,Plate:MR021): 44.8 nM
- potency estimated from few doses ([1]; compound concentrations:100 nM and 1000 nM (sheet 'Lestaurtinib' of Supplementary Table 1),run:Lestaurtinib_02724_R3,Plate:MR021): 50.5 nM
- potency estimated from few doses ([1]; compound concentrations:100 nM and 1000 nM (sheet 'Lestaurtinib' of Supplementary Table 1),run:Lestaurtinib_02741_R1,Plate:MR023): 57.2 nM
- potency estimated from few doses ([1]; compound concentrations:100 nM and 1000 nM (sheet 'Lestaurtinib' of Supplementary Table 1),run:Lestaurtinib_02741_R2,Plate:MR023): 71.3 nM
- potency estimated from few doses ([1]; compound concentrations:100 nM and 1000 nM (sheet 'Lestaurtinib' of Supplementary Table 1),run:Lestaurtinib_02741_R3,Plate:MR023): 54.5 nM
- potency estimated from few doses ([1]; compound concentrations:100 nM and 1000 nM (sheet 'Lestaurtinib' of Supplementary Table 1),run:Lestaurtinib_02748_R1,Plate:MR024): 48.8 nM
- potency estimated from few doses ([1]; compound concentrations:100 nM and 1000 nM (sheet 'Lestaurtinib' of Supplementary Table 1),run:Lestaurtinib_02748_R2,Plate:MR024): 56.4 nM
- potency estimated from few doses ([1]; compound concentrations:100 nM and 1000 nM (sheet 'Lestaurtinib' of Supplementary Table 1),run:Lestaurtinib_02748_R3,Plate:MR024): 51.6 nM
- potency estimated from few doses ([1]; compound concentrations:100 nM and 1000 nM (sheet 'Lestaurtinib' of Supplementary Table 1),run:Lestaurtinib_02752_R2,Plate:MR025): 56 nM
- potency estimated from few doses ([1]; compound concentrations:100 nM and 1000 nM (sheet 'Lestaurtinib' of Supplementary Table 1),run:Lestaurtinib_02752_R3,Plate:MR025): 56 nM
- potency estimated from few doses ([1]; compound concentrations:100 nM and 1000 nM (sheet 'Lestaurtinib' of Supplementary Table 1),run:Lestaurtinib_02765_R1,Plate:MR026): 49.7 nM
- potency estimated from few doses ([1]; compound concentrations:100 nM and 1000 nM (sheet 'Lestaurtinib' of Supplementary Table 1),run:Lestaurtinib_02765_R2,Plate:MR026): 91.3 nM
- potency estimated from few doses ([1]; compound concentrations:100 nM and 1000 nM (sheet 'Lestaurtinib' of Supplementary Table 1),run:Lestaurtinib_02766_R1,Plate:MR027): 43.3 nM
- potency estimated from few doses ([1]; compound concentrations:100 nM and 1000 nM (sheet 'Lestaurtinib' of Supplementary Table 1),run:Lestaurtinib_02766_R2,Plate:MR027): 26.9 nM
- potency estimated from few doses ([1]; compound concentrations:100 nM and 1000 nM (sheet 'Lestaurtinib' of Supplementary Table 1),run:Lestaurtinib_02768_R2,Plate:MR028): 45.1 nM
- potency estimated from few doses ([1]; compound concentrations:100 nM and 1000 nM (sheet 'Lestaurtinib' of Supplementary Table 1),run:Lestaurtinib_02768_R3,Plate:MR028): 47.4 nM
- potency estimated from few doses ([1]; compound concentrations:100 nM and 1000 nM (sheet 'Lestaurtinib' of Supplementary Table 1),run:Lestaurtinib_02795_R1,Plate:MR022): 59.7 nM
- potency estimated from few doses ([1]; compound concentrations:100 nM and 1000 nM (sheet 'Lestaurtinib' of Supplementary Table 1),run:Lestaurtinib_02795_R2,Plate:MR022): 62.3 nM
- potency estimated from few doses ([1]; compound concentrations:100 nM and 1000 nM (sheet 'Lestaurtinib' of Supplementary Table 1),run:Lestaurtinib_02795_R3,Plate:MR022): 165 nM
- potency estimated from few doses ([1]; compound concentrations:100 nM and 1000 nM (sheet 'Lestaurtinib' of Supplementary Table 1),run:Lestaurtinib_02802_R1,Plate:MR029): 49.8 nM
- potency estimated from few doses ([1]; compound concentrations:100 nM and 1000 nM (sheet 'Lestaurtinib' of Supplementary Table 1),run:Lestaurtinib_02802_R2,Plate:MR029): 52.5 nM
- potency estimated from few doses ([1]; compound concentrations:100 nM and 1000 nM (sheet 'Lestaurtinib' of Supplementary Table 1),run:Lestaurtinib_02802_R3,Plate:MR029): 25.3 nM
- potency estimated from few doses ([1]; compound concentrations:100 nM and 1000 nM (sheet 'Lestaurtinib' of Supplementary Table 1),run:Lestaurtinib_02896_R2,Plate:MR030): 44.8 nM
- potency estimated from few doses ([1]; compound concentrations:100 nM and 1000 nM (sheet 'Lestaurtinib' of Supplementary Table 1),run:Lestaurtinib_03172_R1,Plate:MR031): 46.2 nM
- potency estimated from few doses ([1]; compound concentrations:100 nM and 1000 nM (sheet 'Lestaurtinib' of Supplementary Table 1),run:Lestaurtinib_03172_R2,Plate:MR031): 51.4 nM
- potency estimated from few doses ([1]; compound concentrations:100 nM and 1000 nM (sheet 'Lestaurtinib' of Supplementary Table 1),run:Lestaurtinib_03172_R3,Plate:MR031): 49.5 nM
- potency estimated from few doses ([1]; compound concentrations:100 nM and 1000 nM (sheet 'Lestaurtinib' of Supplementary Table 1),run:Lestaurtinib_03252_R2,Plate:MR032): 34.3 nM
- potency estimated from few doses ([1]; compound concentrations:100 nM and 1000 nM (sheet 'Lestaurtinib' of Supplementary Table 1),run:Lestaurtinib_03260_R1,Plate:MR033): 77.2 nM
- potency estimated from few doses ([1]; compound concentrations:100 nM and 1000 nM (sheet 'Lestaurtinib' of Supplementary Table 1),run:Lestaurtinib_03260_R3,Plate:MR033): 54.9 nM
- potency estimated from few doses ([2]; compound concentrations:100 nM and 1000 nM (sheet 'Lestaurtinib' of Supplementary Table 1),run:Lestaurtinib_02339_R1,Plate:MR001): 36.6 nM
- potency estimated from few doses ([2]; compound concentrations:100 nM and 1000 nM (sheet 'Lestaurtinib' of Supplementary Table 1),run:Lestaurtinib_02339_R2,Plate:MR001): 36.6 nM
- potency estimated from few doses ([2]; compound concentrations:100 nM and 1000 nM (sheet 'Lestaurtinib' of Supplementary Table 1),run:Lestaurtinib_02364_R1,Plate:MR002): 36.5 nM
- potency estimated from few doses ([2]; compound concentrations:100 nM and 1000 nM (sheet 'Lestaurtinib' of Supplementary Table 1),run:Lestaurtinib_02364_R3,Plate:MR002): 51.5 nM
